Screens as filed in PubChem.
SNCA expr inhib = inhibitors of alpha-synuclein (SNCA) gene expression. HEK-293 SNCA-luciferase knock-in, luminescence, 24 h. Potency, µM (titrated, usually from 57.2 µM), most hits filed as inhibitors. 0.17% of 140,000 active. AID 1671194; note: nearly all actives have a fitted effect of over 45% in size
IP6K1 inh = blocks human inositol hexakisphosphate kinase 1; Q92551; IP6K1 kinase, ADP-Glo luminescence, 2 h; stronger effect = lower value; activity change, % (series mostly up to about 58 µM); 0.81% of 140,000 active; AID 1645851; in the data active = activity change below about -25%
Target sequence (Q92551 whole entry, looked up): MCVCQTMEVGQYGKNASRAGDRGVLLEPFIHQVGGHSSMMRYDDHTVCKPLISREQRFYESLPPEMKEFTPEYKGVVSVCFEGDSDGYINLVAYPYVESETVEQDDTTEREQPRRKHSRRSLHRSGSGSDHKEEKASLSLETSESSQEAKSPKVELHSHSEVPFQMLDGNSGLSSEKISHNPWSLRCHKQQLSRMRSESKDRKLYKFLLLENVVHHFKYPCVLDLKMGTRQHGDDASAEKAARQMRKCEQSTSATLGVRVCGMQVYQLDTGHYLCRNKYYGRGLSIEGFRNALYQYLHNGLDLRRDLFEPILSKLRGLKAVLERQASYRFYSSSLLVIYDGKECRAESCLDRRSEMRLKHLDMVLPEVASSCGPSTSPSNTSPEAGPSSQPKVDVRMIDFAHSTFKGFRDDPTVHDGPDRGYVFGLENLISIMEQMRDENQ
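ADP-Glo luminescence measures ADP made by human IP6K1 during a 2 h RT reaction with ATP/IP6 (mix at 1.3 mM/130 uM); top library doses 57.5 and 19.1 uM final.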
HEK293 viab = counter-screen for SNCA expression inhibitors: cell viability | HEK-293-SNCA-luc viability, GF-AFC fluorescence, 24 h | 0.12% of 150,000 active | Potency, µM (series often up to 57.1 µM), most hits filed as cytotoxic; note: nearly all actives have a fitted effect of over 30% in size
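HEK-293-SNCA-luc cells (1500/well) plated 24 h, then exposed 24 h to a dilution series; GF-AFC added 30 min at 37C, fluorescence 405/540 nm; normalised to medium-only and DMSO wells, Hill fit.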
KDM5B inh = blocks human KDM5B histone demethylase activity. Potency, µM (top dose mostly 57.7 µM), most hits filed as inhibitors. AID 1347165. 2.6% of 220,000 active. KDM5B demethylase, FDH-coupled NADH fluorescence (FDH is formaldehyde dehydrogenase); note: nearly all actives have a fitted effect of over 70% in size
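qHTS format, multiple compound concentrations. Buffer 50 mM HEPES pH 7.5/0.01% Tween-20; 200 nM KDM5BΔAP final; 10 min compound preincubation; substrate-mix levels 12.5 µM peptide, 25 µM α-KG, 0.25 mM NAD⁺; 30 min RT; ΔRFU.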
Each line names hits and unclear results; the compound was inactive in the other large screens; ! = not active in a repeat. Shown are actives, neighbours in structure and some others; about 3% of the full set was active somewhere. Unless noted, calls come from the whole dose curve; as a rule, active = well fitted curve in the direction sought with a large enough effect; inconclusive = small, poorly fitted or top-dose-only effect, or another doubt; inactive = no such curve, though single readings can be large; an effect the other way counts as inactive or inconclusive.

CN(C)C[C@@H]1CN(c2ncccn2)C[C@H]1NC(=O)c1ccc(C#N)cc1	KDM5B inh inconclusive
COCc1ccc2c(c1)c(OC(C)(C)C(N)=O)nn2CCC(C)C	KDM5B inh 32µM
CC1=C[C@@H](CNC(=O)C(C)(C)C)[C@H](C(C)C)C[C@H]1CC(=O)N1CCN(c2ccccn2)CC1	KDM5B inh 20µM
Cc1nn2c(c1-c1ccccc1Oc1ccccc1)N(CC1CC1)CCC2	SNCA expr inhib inconclusive, HEK293 viab inconclusive, KDM5B inh 32µM
Oc1ccccc1CN[C@H]1[C@H](O)[C@@H](N2CCN(c3ccccc3)CC2)[C@@H]2OC[C@H]1O2	KDM5B inh inconclusive
CC(C)CNC(=O)NCCn1c(-c2ccccc2)nc2ccccc21	none (no result: SNCA expr inhib, IP6K1 inh, HEK293 viab)
CC(C)OCCCNC(=O)C1CCN(Cc2ccccc2-c2ccccc2F)CC1	none (no result: SNCA expr inhib, HEK293 viab, KDM5B inh)
Cc1cccc(-n2nc(-c3c(C)nc4scc(CC(=O)NC(C)C)n4c3=O)cc2C)c1	KDM5B inh inconclusive
NC(=O)C1CCCc2c1[nH]c1ccc(Cl)cc21 (stereo not given)	SNCA expr inhib 8.6µM, HEK293 viab inconclusive (no result: IP6K1 inh, KDM5B inh)
CC(=O)N1CCCN(c2ncnc3c2CN(C2CCCNC2)C(=O)CN3C)CC1 (stereo not given)	KDM5B inh 50µM
Cc1ccc(C)c([S+](=O)([O-])c2nnn3c2nc(NC2CC2)c2ccccc23)c1	KDM5B inh 79.4µM
O=C(NCc1cccs1)c1nc2sccn2c1-c1ccncc1	HEK293 viab inconclusive (no result: KDM5B inh)
Cc1cccc(C)c1-c1nc(C(=O)NCc2ccsc2)n2ccccc12	KDM5B inh 32µM
C[C@]1(CO)[C@H]2Cc3sc(NC(=O)c4ccc(F)cc4)nc3[C@@H](CC(=O)Nc3ccccc3)[C@]2(C)CC[C@H]1O	KDM5B inh 32µM
N#Cc1cccc(-c2ccc3ncnc(NCc4cccnc4)c3c2)c1	none (no result: IP6K1 inh, KDM5B inh)
COc1ccc(F)cc1-c1ccc(CN2CCC(N[S+](=O)([O-])c3ccc(C)cc3)C2)cc1 (stereo not given)	none (no result: SNCA expr inhib, HEK293 viab, KDM5B inh)
COc1ccc(CN[C@H]2[C@H](O)[C@H](O)C[C@@H]2c2ccc(N3CCOCC3)nc2)cn1	KDM5B inh 31.6µM
Cc1nc2cnccn2c1C(=O)NCc1ccccc1Cl	none (no result: SNCA expr inhib, HEK293 viab, KDM5B inh)
CCOc1ccccc1C(=O)N1CCC2(CC1)CN(c1ccncn1)CC2CO (stereo not given)	none
Cc1nc2cc(NC(=O)c3cc(S(=O)(=O)N(C)c4ccccc4)ccc3Cl)ccc2o1	none (no result: SNCA expr inhib, IP6K1 inh, HEK293 viab)
CN1[C@@H](CCC(=O)N2CCN(c3ccccn3)CC2)CNC(=O)[C@@H]2[C@H]1CCN2Cc1ncc[nH]1	KDM5B inh 22µM
COc1cccc(-c2cc(C3CCN(C(=O)Nc4ccc5c(c4)OCCO5)CC3)[nH]n2)c1	none
COc1cccc(-c2ccc(CN3CCCC(NC(=O)C4CCCC4)C3)cc2)c1 (stereo not given)	none (no result: SNCA expr inhib, HEK293 viab, KDM5B inh)
Cc1ccc(CN2CCC3(CC2)CN(c2ncccn2)CC3CO)cc1C (stereo not given)	KDM5B inh 25µM
CC(=O)Nc1ccc(CC(=O)N2CCc3c(nc4cc(-c5ccccc5)[nH]n4c3=O)C2)cc1	KDM5B inh 22.4µM
Oc1cccc(-c2cc3c(cn2)NCCN(Cc2ccccc2)C3)c1	KDM5B inh inconclusive
Cc1c(-c2ccccc2F)[nH]c2ccc(CNC(=O)CCN3CCCO3)cc12	KDM5B inh 25µM
CCc1ccc(-n2c(=O)c3c4c(sc3n(Cc3ccc(C)cc3)c2=O)CCC4)cc1	none
Cc1cc(F)ccc1NCc1ccccc1C#N	none (no result: SNCA expr inhib, IP6K1 inh, HEK293 viab)
Cc1ccc(CC(=O)N2CCc3cn(C)c4cccc(c34)C2)cc1	KDM5B inh 28.2µM
CCOC(=O)N1CCC(N[C@@H]2CC[C@@H]2NC(=O)c2cnc3cccnn23)CC1	KDM5B inh 31.6µM
O=C(NCc1cccs1)c1noc(-c2ccc(F)cc2)n1	none
O=C(/C=C/c1ccccc1)OC[C@H]1O[C@@H](OC(=O)c2cc(O)c(O)c(O)c2)[C@H](O)[C@@H](O)[C@@H]1O	IP6K1 inh -47 (no result: SNCA expr inhib, KDM5B inh)
CN(C)c1ccc(C(=O)NC2CCCN(c3cc(-c4ccccc4)[nH]n3)C2)cc1 (stereo not given)	none
O=C(c1nc(-c2ccc(F)cc2)c2cnccn12)N1CCN(c2ncccn2)CC1	KDM5B inh 25µM
COc1cccc(-c2cn3cc(C(=O)N4CCOCC4)nc3s2)c1	SNCA expr inhib 13µM, HEK293 viab inconclusive (no result: KDM5B inh)
COc1ncccc1-c1cc(C(=O)NCc2c(C)cc(C)[nH]c2=O)c2c(c1)N(C(C)C)CCO2	KDM5B inh 28µM
COc1ccc(-c2cc3c(=O)n(CCNC(=O)c4ccc(C)c(F)c4)ccn3n2)cc1	KDM5B inh inconclusive
Cc1noc(-c2cccn3c(CNC(=O)c4ccc(F)c(Cl)c4)nnc23)n1	KDM5B inh 14.1µM
COc1cccc(-c2cc(C(=O)NCc3c(C)cc(C)[nH]c3=O)c3c(c2)N(C(C)C)CCO3)c1OC	KDM5B inh 28µM
CC(C)c1ccc(CN2CCc3ncc(C(=O)Nc4ccccc4)n3CC2)cc1	SNCA expr inhib inconclusive, KDM5B inh inconclusive
O=C(NCC1CC1)c1cc(C2CC2)nc2onc(C3CCCNC3)c12 (stereo not given)	KDM5B inh 89µM
Cc1ccc(C(=O)N2CCC(OC3CCN(C)CC3)CC2)s1	none
CSc1ccc(-c2cccc(CN)c2)cc1	HEK293 viab inconclusive, KDM5B inh inconclusive
O=C(c1ccc2cc[nH]c2c1)N1CCC(n2cc(-c3nc(-c4ccccc4)no3)nn2)CC1	KDM5B inh inconclusive
O=S(=O)(c1ccc2oc(Nc3ccc(F)cc3)nc2c1)N1CCCCC1	none (no result: SNCA expr inhib, IP6K1 inh, HEK293 viab)
CSc1ccc(C(C)NC(=O)c2ccc(F)cc2)cc1 (stereo not given)	none (no result: SNCA expr inhib, IP6K1 inh, HEK293 viab)
O=C(NCc1cccnc1)c1nc(-c2ccc(Cl)cc2)c2ccccn12	KDM5B inh 28µM
COc1ccc(C(=O)Nc2nc3c(s2)C[C@@H]2[C@](C)(CO)[C@H](O)CC[C@@]2(C)[C@@H]3CC(=O)N(C)Cc2ccccc2)cc1	SNCA expr inhib inconclusive, HEK293 viab inconclusive, KDM5B inh inconclusive
CCCC(C)C(=O)N1CCc2[nH]nc(C(=O)NCCCc3ccccc3)c2C1 (stereo not given)	SNCA expr inhib inconclusive (no result: KDM5B inh)
COc1ccc(NS(=O)(=O)c2ccc3c(c2)NC(=O)CS3)cc1	none (no result: SNCA expr inhib, IP6K1 inh, HEK293 viab)
CCCc1noc(-c2ccn3c(CNC(=O)c4ccc(C)c(F)c4)nnc3c2)n1	KDM5B inh 28µM
COCCn1ccc2c(C3=CCOCC3)nc(-c3cccc(CO)c3)cc21	KDM5B inh 40µM
C[C@]1(CO)[C@H]2Cc3sc(-c4ccccc4)nc3[C@@H](CC(=O)O)[C@]2(C)CC[C@H]1O	KDM5B inh 32µM
COc1cc(-c2onc(C)c2C(=O)NCC2CCCO2)cc(OC)c1OC (stereo not given)	KDM5B inh 28µM
O=C(NC1CCCC1)C1CCCN(C2CCN(C3Cc4ccccc4C3)CC2)C1 (stereo not given)	KDM5B inh 31.6µM
CSc1ncc(C(=O)NCc2ccccc2)c(N)n1	none (no result: SNCA expr inhib, IP6K1 inh, HEK293 viab)
COc1ccc(NC(=O)C2CCCN(S(=O)(=O)c3ccc4[nH]c(=O)ccc4c3)C2)cc1OC (stereo not given)	KDM5B inh inconclusive
